Out of some 52,000 compounds screened, about 1,700 (3.3%) were called active. Cut-off read from the data, not from the text of the source: active = survival mostly below about 52% (no sharp cut-off); inactive = mostly above about 56%. Only a selection was taken, and actives are over-represented in it overall.
system: Wild type; test: growth inhibition of S. aureus wild type versus tarO mutant, primary screen, teichoic acid synthesis inhibitors, RN4220, OD600 (AID 463173); details: S. aureus RN4220 wild type/DeltatarO growth, OD600, 18 h, active compounds read low, screened at 18.75 µg/mL (by protocol)

Compound | survival
CC(C)N(C(=O)Cn1nnc2ccccc21)C(C(=O)NCc1ccco1)c1ccccc1 (centres undefined) | 101% (inactive)
Cc1cc(=O)n2nc(N(C)CC(=O)NCc3ccc(Cl)cc3)sc2n1 | 85% (inactive)
COc1ccc(CCNC(=O)CCCCn2c(=O)c3ccccc3n(Cc3ccc(Cl)cc3)c2=O)cc1OC | 105% (inactive)
Brc1cccc(-c2nnn3c2nc(N2CCCCC2)c2ccccc23)c1 | 76% (inactive)
CSc1ccc(-c2nc3cccc(C)n3c2Nc2ccc(Cl)cc2)cc1 | 101% (inactive)
COc1ccc(NC(=O)C(C)N2Cc3ccccc3C2=O)cc1OC (centres undefined) | 75% (inactive)
CCOC(=O)c1c(Oc2ccc(C(C)=O)cc2)nnc(-c2ccccc2)c1-c1ccccc1 | 92% (inactive)
CCc1nn(CC(=O)NC2CC2)c(=O)c2cc3ccccc3n12 | 121% (inactive)
O=C(NCc1ccccc1F)C(=O)NCC(c1ccco1)S(=O)(=O)c1ccccc1 (centres undefined) | -6% (active)
CC1CCN(C(=O)CSc2nc3c([nH]c4ccccc43)c(=O)n2-c2ccccc2)CC1 | 83% (inactive)
O=C(NCCc1csc(-c2cccc(F)c2)n1)c1ccco1 | 69% (inactive)
Cc1cc(NC(=O)c2ccc(Cl)c(Cl)c2)ccc1NC(=O)c1ccco1 | 95% (inactive)
Cc1cccc(CNC(=O)c2cnc3sc(N4CCOCC4)nn3c2=O)c1 | 119% (inactive)
Cc1cccc(Cn2nc(C)n3c(cc4cc(C)ccc43)c2=O)c1 | 79% (inactive)
CC(=O)Nc1ccc(NC(=O)CSc2nc3ccccc3nc2N2CCCCC2)cc1 | 90% (inactive)
CCOC(=O)C1CCCN(C(=O)Cn2ncc3c4ccccc4n(Cc4ccccc4)c3c2=O)C1 (centres undefined) | 121% (inactive)
CCCS(=O)(=O)c1ncc(Cl)c(C(=O)Nc2scc(-c3ccccc3)c2C(=O)OCC)n1 | 4% (active)
CCc1nnc2c(N3CCN(c4cc(Cl)ccc4C)CC3)nc3ccccc3n12 | -6% (active)
COc1ccc(-c2noc(CN(C(=O)c3cc(OC)c(OC)cc3OC)C(C)C)n2)cc1 | 86% (inactive)
c1ccc(CNc2nnnn2-c2ccccc2)cc1 | 106% (inactive)
COc1ccc(-c2nn3c(-c4ccccc4C)nnc3c3ccccc23)cc1 | -3% (active)
COc1ccc(CCN(Cc2nc3ccccc3c(=O)[nH]2)C(=O)c2ccco2)cc1 | 81% (inactive)
COc1ccc(-c2noc(-c3ccccc3NC(=O)c3cc(OC)c(OC)c(OC)c3)n2)cc1 | 79% (inactive)

Compound | survival
O=C(Nc1c(C(=O)N2CCOCC2)cnn1-c1ccccc1)c1ccccc1F | 104% (inactive)
CN1CCN(C(CNC(=O)C(=O)Nc2ccc(F)cc2)c2cccnc2)CC1 (centres undefined) | 96% (inactive)
Cc1ccc(S(=O)(=O)c2nc(-c3ccccc3)oc2N2CCN(c3ccccc3)CC2)cc1 | 86% (inactive)
COc1ccc(CNC(=O)C2CCN(C(=O)N3CCOc4ccc(C)cc43)CC2)cc1 | 80% (inactive)
O=C(CCC(=O)N1Cc2ccccc2Oc2ncccc21)Nc1ccc(Cl)cc1 | 10% (active)
CCCS(=O)(=O)c1ncc(Cl)c(C(=O)N(Cc2ccccc2)Cc2ccco2)n1 | 44% (inactive)
COCCNC(=O)CCn1c(=O)c2cc(OC)c(OC)cc2n(CC(=O)Nc2ccccc2OC)c1=O | 89% (inactive)
CC(C)N(C(=O)Cn1cc(SCC(=O)Nc2ccccc2F)c2ccccc21)C(C)C | 86% (inactive)
COc1ccc2c(C)cc(SCC(=O)Nc3nsc(-c4ccc(C(C)(C)C)cc4)n3)nc2c1 | 5% (active)
Cc1cccc(NC(=O)CSc2nnc(C)c(=O)[nH]2)c1 | 101% (inactive)
CSc1ccc(CCNC(=O)CCc2c(C)nc3ncnn3c2C)cc1 | 71% (inactive)
O=C(OCc1cc(=O)n2nc(C3CC3)sc2n1)c1cccc(NC(=O)c2ccccc2Cl)c1 | 57% (inactive)
Cc1cccc(NC(=O)c2c(NC(=O)c3ccccc3)sc3c2CCCC3)c1 | 82% (inactive)
Cc1c(-c2cccc(NC(=O)C(C)(C)C)c2)nc2ncccn12 | 71% (inactive)
Cc1cc(C)cc(NC(=O)CN2C(=O)CSc3ccc(S(=O)(=O)N4CCCC4)cc32)c1 | 88% (inactive)
CCOC(=O)c1cc(-c2ccccc2)n(-c2cccc(C(=O)Nc3cccc(C(C)=O)c3)c2)c1C | 70% (inactive)
CC(=O)Nc1ccc(NC(=O)CCS(=O)(=O)c2ccc3c(c2)CC(=O)N3C)cc1 | 66% (inactive)
COc1ccc(CNC(=O)c2cc3c(=O)n(Cc4ccco4)ccc3nc2C)cc1 | 74% (inactive)
CCCSc1nc2sc3c(c2c(=O)n1-c1ccc(C)c(Cl)c1)CCN(C(C)=O)C3 | 87% (inactive)
Cc1cc(C)cc(NS(=O)(=O)c2ccc3[nH]cc(C(=O)NCc4ccccc4Cl)c(=O)c3c2)c1 | 111% (inactive)
CCn1c2ccccc2c2cc(NC(=O)COC)ccc21 | 108% (inactive)
Cc1cc(-n2c(C)nc3ccccc3c2=O)ccc1NC(=O)C(F)(F)F | 69% (inactive)
O=C(c1ccccc1Cl)n1cc(Cl)cn1 | 100% (inactive)

Compound | survival
O=C(C1CCCN(S(=O)(=O)c2ccc(Br)s2)C1)N1CCN(c2cccc(Cl)c2)CC1 (centres undefined) | 73% (inactive)
CC(C)N(Cc1ccccc1)C(=O)CN1C(=O)CSc2ccc(S(=O)(=O)N3CCCC3)cc21 | 100% (inactive)
COC(=O)c1ccc(C2Nc3c(C)cccc3-c3cc(C)nn32)cc1 (centres undefined) | -4% (active)
CCOC(=O)c1cnc2c(C)c(Cl)ccc2c1Nc1ccc(N2CCOCC2)cc1 | 60% (inactive)
Cc1cc(C)cc(-n2nnc(-c3nsc(NC(=O)c4ccccc4Cl)n3)c2C)c1 | 49% (inactive)
CCC(Cn1nnc2ccccc2c1=O)NC(=O)Nc1ccccc1OC (centres undefined) | 93% (inactive)
Cc1c(Cl)cccc1NC(=O)Cn1nnc(-c2nc(-c3ccccc3)no2)c1N | 55% (inactive)
CC(=O)c1ccc(NS(=O)(=O)c2cnc(N)nc2)cc1 | 1% (active)
O=C(Nc1ccc(F)cc1)c1oc2ccccc2c1NC(=O)C1CCCCC1 | 14% (inactive)
CC1(c2ccc(Cl)cc2)CC(C)(C)N(C(=O)c2ccccc2)c2ccccc21 (centres undefined) | -11% (active)
Cc1ccc(N2CC(c3nc4ccccc4n3CCC3CCCCC3)CC2=O)cc1 (centres undefined) | 80% (inactive)
Cc1ccc(C(C)C)c(OCC(=O)Nc2cccc(-c3nc4ncccc4o3)c2)c1 | 2% (active)
COc1ccc(OC)c(S(=O)(=O)N2CC=C(c3c(C)n(CC(=O)N4CCCC4)c4ccccc34)CC2)c1 | 83% (inactive)
CSc1ncc(C(=O)NCc2ccc(C)cc2)c(-c2ccccc2)n1 | -2% (active)
CCc1nn2c(-c3ccco3)ccnc2c1-c1ccccc1 | 89% (inactive)
COc1cccc(/C=N/NC(=O)c2cccc(C)c2)c1O | 1% (active)
COc1ccc(-c2nc3ccccc3o2)cc1NC(=O)C(C)Oc1ccc(Cl)cc1Cl (centres undefined) | 8% (active)
CC1C(=O)Nc2ccc(S(=O)(=O)Nc3ccccc3Br)cc2NC1=O (centres undefined) | 89% (inactive)
Cc1cccc2sc(N(Cc3cccnc3)C(=O)CCS(=O)(=O)c3ccccc3)nc12 | 82% (inactive)
COc1ccccc1NS(=O)(=O)c1cn(C)c(C)n1 | 10% (active)
O=C1C2=C(Nc3ccccc3SC2c2ccc(C(F)(F)F)cc2)c2ccccc21 (centres undefined) | 36% (inactive)
COc1ccccc1N1CCN(CCC(=O)Nc2cccc(F)c2)CC1 | 76% (inactive)
CCOC(=O)c1c(C)[nH]c(C)c1S(=O)(=O)N1CCC(C(=O)Nc2ccc(C)c(Cl)c2)CC1 | 63% (inactive)

Compound | survival
O=C(NCCNCc1ccccc1)c1ccco1 | 115% (inactive)
On1c2c(c3c4nonc4ccc31)CCCC2 | 8% (active)
CCCNC(=O)c1ccc2c(c1)sc1nc(-c3ccc(C)cc3)cn12 | 103% (inactive)
CC(=O)N1CCc2cc(Br)cc(S(=O)(=O)CCC(=O)N3CCN(c4cccc(C)c4C)CC3)c21 | 77% (inactive)
CCc1ccccc1NC(=O)N1CCN(C(=O)c2nsc3ccccc23)CC1 | -1% (active)
COc1ccccc1C(=O)Nc1c(C(=O)N2CCN(c3ccccc3F)CC2)oc2ccccc12 | 101% (inactive)
O=C(Nc1cccc(C(F)(F)F)c1)Nc1ccc2snnc2c1 | 29% (active)
CCCCCS(=O)(=O)c1oc(-c2cccs2)nc1S(=O)(=O)c1ccc(C)cc1 | 11% (active)
CCOc1ccc(NC(=O)c2c(Nc3ccccc3C)sc(C(=O)c3ccccc3)c2N)cc1 | 83% (inactive)
Cc1cccc(NC(=O)CSc2nc3n[nH]c(C)c3c(=N)n2-c2cccc(Cl)c2)c1 | 14% (active)
CCc1ccccc1NC(=O)N1CCC(CN2CCc3ccccc3C2)CC1 | 60% (inactive)
Cc1oc2ncn(CC(C)C)c(=O)c2c1C(=O)N(CCN(C)C)Cc1ccccc1 | 99% (inactive)
O=C(CCS(=O)(=O)c1cc2c(cc1Cl)NC(=O)CO2)NCCc1ccc(Cl)cc1 | 116% (inactive)
CNC(=S)N(Cc1cccnc1)Cc1cc2cc(OC)ccc2[nH]c1=O | 112% (inactive)
COCCn1c(CNC(=O)c2ccccc2C)nc2cccnc21 | 69% (inactive)
CCCCOC(=O)c1ccc(Nc2ncnc3c2cnn3-c2cccc(C)c2)cc1 | 88% (inactive)
N=c1n(CCN2CCCCC2)c2ccccc2n1CC(O)COc1ccccc1 (centres undefined) | 144% (inactive)
CCc1ccccc1N(CC)C(=O)c1c(C)oc2ncnc(N3CCOCC3)c12 | 70% (inactive)
CCN1CCN(c2cc(C)c3cc(NC(=O)c4cc(OC)c(OC)c(OC)c4)ccc3n2)CC1 | 73% (inactive)
Cc1ccc(Cl)cc1NC(=O)CN1C(=O)c2cccc3cccc1c23 | 71% (inactive)

From PubChem BioAssay AID463173 (ICCB-Longwood Screening Facility, Harvard Medical School, 2010)
